Measurements as given in ChEMBL document CHEMBL1961873, “Compounds: GSK PKIS; Assays: Nanosyn kinase panel” (2012).

Experiments:
[1] = molecular target: Mitogen-activated protein kinase 3 (Homo sapiens) (UniProt P27361); conditions: at 1 µM;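 also: values are mean percent inhibition of MAPK3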
[2] = molecular target: SRSF protein kinase 3 (Homo sapiens) (UniProt Q9UPE1); conditions: at 0.1 µM
[3] = molecular target: SRSF protein kinase 3 (Homo sapiens) (UniProt Q9UPE1); conditions: at 1 µM
[4] = molecular target: Mitogen-activated protein kinase 14 (Homo sapiens) (UniProt Q16539); conditions: at 0.1 µM
Chain of Mitogen-activated protein kinase 14 (Homo sapiens) (Q16539 whole entry): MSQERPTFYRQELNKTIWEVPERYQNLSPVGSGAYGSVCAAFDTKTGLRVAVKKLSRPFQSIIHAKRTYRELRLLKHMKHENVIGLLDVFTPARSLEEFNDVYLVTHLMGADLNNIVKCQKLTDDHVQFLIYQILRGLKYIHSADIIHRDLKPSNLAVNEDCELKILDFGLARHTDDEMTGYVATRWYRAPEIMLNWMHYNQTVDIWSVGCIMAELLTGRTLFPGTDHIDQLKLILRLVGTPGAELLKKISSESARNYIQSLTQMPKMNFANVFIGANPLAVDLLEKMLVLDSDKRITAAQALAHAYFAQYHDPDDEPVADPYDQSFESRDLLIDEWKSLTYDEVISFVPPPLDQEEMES

[5] = molecular target: Mitogen-activated protein kinase 14 (Homo sapiens) (UniProt Q16539); conditions: at 1 µM
[6] = molecular target: Mitogen-activated protein kinase 11 (Homo sapiens) (UniProt Q15759); conditions: at 0.1 µM
Chain of Mitogen-activated protein kinase 11 (Homo sapiens) (Q15759 whole entry): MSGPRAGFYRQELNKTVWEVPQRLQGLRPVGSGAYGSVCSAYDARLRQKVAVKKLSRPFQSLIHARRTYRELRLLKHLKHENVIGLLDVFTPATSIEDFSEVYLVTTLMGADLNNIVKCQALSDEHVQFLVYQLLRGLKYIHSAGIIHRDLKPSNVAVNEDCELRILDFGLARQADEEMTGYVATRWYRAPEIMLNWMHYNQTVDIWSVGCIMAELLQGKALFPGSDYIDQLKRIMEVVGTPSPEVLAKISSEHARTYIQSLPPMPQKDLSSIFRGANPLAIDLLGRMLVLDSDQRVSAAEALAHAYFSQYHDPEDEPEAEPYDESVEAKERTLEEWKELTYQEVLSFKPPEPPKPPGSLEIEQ

[7] = molecular target: Mitogen-activated protein kinase 11 (Homo sapiens) (UniProt Q15759); conditions: at 1 µM
[8] = molecular target: T1, Mitogen-activated protein kinase 13 (Homo sapiens) (UniProt O15264); conditions: at 0.1 µM
T1 sequence (whole entry): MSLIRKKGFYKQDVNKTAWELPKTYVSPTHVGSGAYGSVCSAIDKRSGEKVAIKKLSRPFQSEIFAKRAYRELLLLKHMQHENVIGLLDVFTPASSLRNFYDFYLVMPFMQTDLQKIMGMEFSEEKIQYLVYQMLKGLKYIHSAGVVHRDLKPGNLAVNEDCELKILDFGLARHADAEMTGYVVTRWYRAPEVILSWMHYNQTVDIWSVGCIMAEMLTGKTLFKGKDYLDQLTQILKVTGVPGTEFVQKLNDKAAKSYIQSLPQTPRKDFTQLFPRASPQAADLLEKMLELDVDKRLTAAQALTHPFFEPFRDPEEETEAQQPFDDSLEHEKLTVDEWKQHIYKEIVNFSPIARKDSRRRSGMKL

[9] = molecular target: T1, Mitogen-activated protein kinase 13 (Homo sapiens); conditions: at 1 µM
[10] = molecular target: T2, Mitogen-activated protein kinase 12 (Homo sapiens) (UniProt P53778); conditions: at 0.1 µM
T2 sequence (whole entry): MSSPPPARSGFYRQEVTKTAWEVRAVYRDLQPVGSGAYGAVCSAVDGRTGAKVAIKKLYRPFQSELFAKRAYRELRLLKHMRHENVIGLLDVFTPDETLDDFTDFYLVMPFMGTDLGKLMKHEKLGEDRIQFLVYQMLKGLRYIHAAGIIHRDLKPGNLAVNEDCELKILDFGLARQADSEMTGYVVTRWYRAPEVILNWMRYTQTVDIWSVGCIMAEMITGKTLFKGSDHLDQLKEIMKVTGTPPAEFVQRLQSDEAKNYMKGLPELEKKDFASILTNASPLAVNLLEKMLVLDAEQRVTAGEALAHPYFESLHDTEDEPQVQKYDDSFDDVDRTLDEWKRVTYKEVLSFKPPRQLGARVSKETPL

[11] = molecular target: T2, Mitogen-activated protein kinase 12 (Homo sapiens); conditions: at 1 µM
[12] = molecular target: SRSF protein kinase 1 (Homo sapiens) (UniProt Q96SB4); conditions: at 0.1 µM
Chain of SRSF protein kinase 1 (Homo sapiens) (Q96SB4 whole entry, canonical isoform): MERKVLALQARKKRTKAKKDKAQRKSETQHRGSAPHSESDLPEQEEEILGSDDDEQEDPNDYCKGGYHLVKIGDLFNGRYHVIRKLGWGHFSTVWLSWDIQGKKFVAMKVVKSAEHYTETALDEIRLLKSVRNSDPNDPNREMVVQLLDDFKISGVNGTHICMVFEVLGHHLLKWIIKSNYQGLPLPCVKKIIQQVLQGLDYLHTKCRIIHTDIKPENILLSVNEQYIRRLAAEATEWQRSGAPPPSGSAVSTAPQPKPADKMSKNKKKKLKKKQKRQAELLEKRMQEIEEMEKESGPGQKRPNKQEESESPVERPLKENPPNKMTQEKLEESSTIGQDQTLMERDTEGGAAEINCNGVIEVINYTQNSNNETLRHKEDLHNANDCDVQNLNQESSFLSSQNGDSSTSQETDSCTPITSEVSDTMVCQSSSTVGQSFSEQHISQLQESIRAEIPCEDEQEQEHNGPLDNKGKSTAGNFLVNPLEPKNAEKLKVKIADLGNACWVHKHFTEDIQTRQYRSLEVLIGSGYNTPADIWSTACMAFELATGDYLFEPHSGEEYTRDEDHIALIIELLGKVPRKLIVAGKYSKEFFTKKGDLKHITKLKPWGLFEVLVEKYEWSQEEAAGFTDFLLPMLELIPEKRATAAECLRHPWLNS

[13] = molecular target: SRSF protein kinase 1 (Homo sapiens) (UniProt Q96SB4); conditions: at 1 µM
[14] = molecular target: Phosphatidylinositol 4,5-bisphosphate 3-kinase catalytic subunit alpha isoform (Homo sapiens) (UniProt P42336); conditions: at 0.1 µM
Chain of Phosphatidylinositol 4,5-bisphosphate 3-kinase catalytic subunit alpha isoform (Homo sapiens) (P42336 whole entry, canonical isoform): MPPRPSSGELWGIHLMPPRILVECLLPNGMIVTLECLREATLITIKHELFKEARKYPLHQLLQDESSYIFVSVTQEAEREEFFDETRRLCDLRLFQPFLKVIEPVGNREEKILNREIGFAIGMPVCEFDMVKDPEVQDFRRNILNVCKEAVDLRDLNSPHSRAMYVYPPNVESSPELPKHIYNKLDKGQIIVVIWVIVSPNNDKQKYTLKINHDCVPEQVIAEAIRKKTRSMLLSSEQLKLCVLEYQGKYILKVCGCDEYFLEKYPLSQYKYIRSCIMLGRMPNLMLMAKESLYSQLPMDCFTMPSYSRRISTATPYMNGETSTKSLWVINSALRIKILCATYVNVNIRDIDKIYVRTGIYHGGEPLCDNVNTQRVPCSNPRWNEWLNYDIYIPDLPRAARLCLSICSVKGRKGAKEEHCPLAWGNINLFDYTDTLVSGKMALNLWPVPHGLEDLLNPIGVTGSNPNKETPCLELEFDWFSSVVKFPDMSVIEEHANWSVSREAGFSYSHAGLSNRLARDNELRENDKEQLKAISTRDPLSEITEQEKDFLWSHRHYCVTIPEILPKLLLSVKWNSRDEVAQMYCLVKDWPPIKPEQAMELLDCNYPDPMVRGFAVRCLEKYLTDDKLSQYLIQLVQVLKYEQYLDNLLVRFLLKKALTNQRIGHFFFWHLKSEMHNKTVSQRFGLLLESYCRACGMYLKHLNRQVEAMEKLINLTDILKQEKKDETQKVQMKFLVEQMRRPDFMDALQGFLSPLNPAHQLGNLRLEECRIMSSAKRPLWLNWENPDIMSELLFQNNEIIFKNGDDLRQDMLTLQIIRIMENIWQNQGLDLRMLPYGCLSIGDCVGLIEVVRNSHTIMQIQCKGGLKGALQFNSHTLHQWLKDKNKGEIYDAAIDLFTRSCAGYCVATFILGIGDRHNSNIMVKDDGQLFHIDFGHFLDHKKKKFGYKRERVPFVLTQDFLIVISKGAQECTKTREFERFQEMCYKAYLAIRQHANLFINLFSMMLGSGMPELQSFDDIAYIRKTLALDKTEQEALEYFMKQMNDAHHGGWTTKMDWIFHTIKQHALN

[15] = molecular target: Phosphatidylinositol 4,5-bisphosphate 3-kinase catalytic subunit alpha isoform (Homo sapiens) (UniProt P42336); conditions: at 1 µM
[16] = molecular target: T3, Phosphatidylinositol 4,5-bisphosphate 3-kinase catalytic subunit delta isoform (Homo sapiens) (UniProt O00329); conditions: at 0.1 µM
T3 sequence (whole entry): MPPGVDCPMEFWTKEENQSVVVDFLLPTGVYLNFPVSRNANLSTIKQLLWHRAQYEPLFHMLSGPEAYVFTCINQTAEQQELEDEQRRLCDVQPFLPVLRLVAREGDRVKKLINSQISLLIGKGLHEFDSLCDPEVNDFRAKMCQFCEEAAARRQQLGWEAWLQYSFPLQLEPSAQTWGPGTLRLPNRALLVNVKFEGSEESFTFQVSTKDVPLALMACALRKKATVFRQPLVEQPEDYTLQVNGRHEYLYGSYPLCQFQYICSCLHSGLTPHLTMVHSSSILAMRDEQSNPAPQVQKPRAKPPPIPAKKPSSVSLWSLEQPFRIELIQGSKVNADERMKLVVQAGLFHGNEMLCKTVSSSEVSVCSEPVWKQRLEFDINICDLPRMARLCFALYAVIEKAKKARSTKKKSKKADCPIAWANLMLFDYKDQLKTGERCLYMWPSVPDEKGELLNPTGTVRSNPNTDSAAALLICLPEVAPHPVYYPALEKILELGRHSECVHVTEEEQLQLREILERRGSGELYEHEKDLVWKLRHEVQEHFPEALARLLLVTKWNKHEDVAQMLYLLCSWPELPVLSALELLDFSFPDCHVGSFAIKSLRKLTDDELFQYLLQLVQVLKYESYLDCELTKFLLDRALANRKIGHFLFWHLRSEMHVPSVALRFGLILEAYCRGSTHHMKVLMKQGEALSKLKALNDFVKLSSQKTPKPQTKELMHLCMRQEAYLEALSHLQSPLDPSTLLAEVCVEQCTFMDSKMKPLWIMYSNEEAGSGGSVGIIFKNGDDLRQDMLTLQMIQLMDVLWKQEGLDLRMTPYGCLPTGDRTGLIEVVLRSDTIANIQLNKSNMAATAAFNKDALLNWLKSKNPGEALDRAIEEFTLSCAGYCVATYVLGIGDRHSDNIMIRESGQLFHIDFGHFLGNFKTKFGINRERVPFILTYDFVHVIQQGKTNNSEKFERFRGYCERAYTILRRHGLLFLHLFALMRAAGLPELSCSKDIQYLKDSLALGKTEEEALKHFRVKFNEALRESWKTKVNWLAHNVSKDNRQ

[17] = molecular target: T3, Phosphatidylinositol 4,5-bisphosphate 3-kinase catalytic subunit delta isoform (Homo sapiens); conditions: at 1 µM
[18] = molecular target: Phosphatidylinositol 4-kinase beta (Homo sapiens) (UniProt Q9UBF8); conditions: at 0.1 µM
Chain of Phosphatidylinositol 4-kinase beta (Homo sapiens) (Q9UBF8 2-816 limits assumed): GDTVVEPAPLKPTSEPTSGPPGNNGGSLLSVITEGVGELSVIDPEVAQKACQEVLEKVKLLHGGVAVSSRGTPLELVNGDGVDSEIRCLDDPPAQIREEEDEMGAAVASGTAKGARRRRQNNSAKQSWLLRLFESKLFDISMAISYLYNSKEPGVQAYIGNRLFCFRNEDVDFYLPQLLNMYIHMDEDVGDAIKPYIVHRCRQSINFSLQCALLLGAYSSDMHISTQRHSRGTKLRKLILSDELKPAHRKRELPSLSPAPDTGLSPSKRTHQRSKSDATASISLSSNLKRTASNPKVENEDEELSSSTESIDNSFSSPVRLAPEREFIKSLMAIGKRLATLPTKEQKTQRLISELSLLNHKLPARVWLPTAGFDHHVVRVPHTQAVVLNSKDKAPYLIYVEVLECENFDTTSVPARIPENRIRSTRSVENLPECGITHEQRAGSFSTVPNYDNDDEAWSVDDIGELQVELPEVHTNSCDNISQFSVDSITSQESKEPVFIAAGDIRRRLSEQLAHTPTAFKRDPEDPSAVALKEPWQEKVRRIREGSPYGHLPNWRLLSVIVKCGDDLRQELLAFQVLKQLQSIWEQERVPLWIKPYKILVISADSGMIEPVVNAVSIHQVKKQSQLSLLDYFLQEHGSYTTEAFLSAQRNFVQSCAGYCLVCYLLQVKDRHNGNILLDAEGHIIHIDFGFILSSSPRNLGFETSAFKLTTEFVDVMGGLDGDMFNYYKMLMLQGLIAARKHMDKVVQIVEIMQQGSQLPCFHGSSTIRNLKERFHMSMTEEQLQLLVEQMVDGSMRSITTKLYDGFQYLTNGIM

[19] = molecular target: Phosphatidylinositol 4-kinase beta (Homo sapiens) (UniProt Q9UBF8); conditions: at 1 µM
[20] = molecular target: Sphingosine kinase 1 (Homo sapiens) (UniProt Q9NYA1); conditions: at 0.1 µM;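 also: mean percent inhibition of SPHK1 activity, measured within the GSK PKIS screening panel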
Chain of Sphingosine kinase 1 (Homo sapiens) (Q9NYA1 whole entry): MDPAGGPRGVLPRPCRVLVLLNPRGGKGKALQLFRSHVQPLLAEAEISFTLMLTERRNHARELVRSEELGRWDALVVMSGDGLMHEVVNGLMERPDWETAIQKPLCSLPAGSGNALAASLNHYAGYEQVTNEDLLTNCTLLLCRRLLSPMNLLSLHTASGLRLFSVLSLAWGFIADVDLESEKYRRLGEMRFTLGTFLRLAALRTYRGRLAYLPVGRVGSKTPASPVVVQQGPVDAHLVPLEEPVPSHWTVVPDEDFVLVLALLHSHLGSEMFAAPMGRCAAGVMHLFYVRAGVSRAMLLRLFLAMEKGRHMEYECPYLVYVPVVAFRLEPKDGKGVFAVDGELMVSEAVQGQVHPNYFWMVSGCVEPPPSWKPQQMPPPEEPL

Chain of SRSF protein kinase 3 (Homo sapiens) (Q9UPE1 whole entry): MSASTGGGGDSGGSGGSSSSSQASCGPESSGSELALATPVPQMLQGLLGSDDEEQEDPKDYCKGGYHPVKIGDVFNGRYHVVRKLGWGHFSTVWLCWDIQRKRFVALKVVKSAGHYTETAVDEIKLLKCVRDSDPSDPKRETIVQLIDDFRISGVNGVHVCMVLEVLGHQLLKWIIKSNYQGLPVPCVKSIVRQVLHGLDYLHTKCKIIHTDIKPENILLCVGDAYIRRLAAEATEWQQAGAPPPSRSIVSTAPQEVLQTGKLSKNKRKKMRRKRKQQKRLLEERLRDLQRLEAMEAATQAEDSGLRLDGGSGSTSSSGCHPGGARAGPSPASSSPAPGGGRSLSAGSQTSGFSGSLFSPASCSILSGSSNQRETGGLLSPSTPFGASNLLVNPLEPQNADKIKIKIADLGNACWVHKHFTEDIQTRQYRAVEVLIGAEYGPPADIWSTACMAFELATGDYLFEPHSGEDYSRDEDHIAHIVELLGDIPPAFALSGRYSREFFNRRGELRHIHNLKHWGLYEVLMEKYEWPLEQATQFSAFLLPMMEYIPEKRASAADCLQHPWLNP
Chain of Mitogen-activated protein kinase 3 (Homo sapiens) (P27361 whole entry): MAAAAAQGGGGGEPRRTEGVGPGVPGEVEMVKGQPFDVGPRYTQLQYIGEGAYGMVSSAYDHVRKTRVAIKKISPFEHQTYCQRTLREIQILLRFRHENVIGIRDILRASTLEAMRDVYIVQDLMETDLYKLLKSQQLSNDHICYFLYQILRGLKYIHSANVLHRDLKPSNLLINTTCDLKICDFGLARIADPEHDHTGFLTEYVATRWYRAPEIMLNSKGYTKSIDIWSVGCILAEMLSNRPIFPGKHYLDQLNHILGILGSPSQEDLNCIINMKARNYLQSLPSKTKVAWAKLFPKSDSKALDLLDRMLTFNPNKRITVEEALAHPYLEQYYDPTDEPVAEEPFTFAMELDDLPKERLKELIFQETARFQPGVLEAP

Compound | inhibition [1] [%] | inhibition [2] [%] | inhibition [3] [%] | inhibition [4] [%] | inhibition [5] [%] | inhibition [6] [%] | inhibition [7] [%] | inhibition [8] [%] | inhibition [9] [%] | inhibition [10] [%] | inhibition [11] [%] | inhibition [12] [%] | inhibition [13] [%] | inhibition [14] [%] | inhibition [15] [%] | inhibition [16] [%] | inhibition [17] [%] | inhibition [18] [%] | inhibition [19] [%] | inhibition [20] [%]
O=C(Nc1n[nH]c2cc(-c3ccc(F)cc3)ccc12)C1CC1 | 0.11 | -0.27 | 0.1 | 3.02 | 7.71 | 3.42 | 7.25 | 2.38 | 4.36 | 2.05 | 2.53 | -1.78 | -2.19 | 5.93 | 9.6 | 7.39 | 10.8 | 3.38 | -2.55 | 2.17
CN(C)CCOc1ccc(-c2nc(-c3ccncc3)c(-c3ccc4c(c3)CC/C4=N\O)[nH]2)cc1 | 3.36 | 1.13 | 1.14 | 3.87 | 15.9 | 2.37 | 6.69 | 0.98 | 4.84 | 1.54 | 1.28 | -0.47 | -0.41 | 3.08 | 3.29 | 1.62 | 4.12 | -1.17 | -2.78 | 11.7
c1cc(-c2cnn3nc(N4CCOCC4)ccc23)nc(NC2CC2)n1 | 3.9 | 2.15 | 9.24 | 6.66 | 16.6 | 3.09 | 13.1 | 6.27 | 19.7 | 0.63 | 13.6 | -1.17 | 1.29 | 2.09 | 6.22 | 1.85 | 4.21 | 0.77 | 21 | -1.93
COc1cc(N2CCN(C(C)C)CC2)ccc1Nc1nc(Nc2ccc(F)cc2C(N)=O)c2cc[nH]c2n1 | 5.68 | 4.97 | 4.84 | 4.36 | 8.96 | 1.51 | 9.48 | 0.06 | 2.28 | 0.86 | 2.22 | -2.51 | 1.46 | 0.53 | 0.95 | -1.34 | 2.71 | 0.5 | -1.98 | 0.81
N#Cc1c(NC(=O)c2ccc(F)cc2)sc2c1CCCC2 | -0.36 | -1.54 | 0.88 | -0.55 | 3.42 | 1.36 | -0.91 | -0.62 | 0.84 | 0.35 | 0.08 | -1.47 | -1.93 | 1.06 | 0.48 | 1.32 | -1.48 | -4.06 | 1.29 | -0.62
COC(=O)Nc1nc2ccc(S(=O)(=O)c3ccc(NC(=O)Nc4cc(C(F)(F)F)ccc4F)cc3)cc2[nH]1 | 3.32 | -1.38 | -1.81 | 3.23 | 8.81 | 8.26 | 8.9 | 1.33 | 2.66 | 1.77 | 2.36 | -1.52 | -4.55 | 0.87 | 2.69 | 2.19 | 2.98 | 1.19 | 1.36 | -0.71
COc1ccc(-c2cc3c(N)ncnc3o2)cc1 | -1.51 | -0.13 | -0.8 | -1.46 | 0.41 | -1.4 | -0.96 | -2.33 | -2.56 | -1.44 | -1.89 | -1.58 | 1.06 | -1.98 | -0.52 | -0.57 | 0.07 | -0.47 | -0.47 | 9.34
Fc1cccc(COc2ccc(Nc3ncnc4sc(-c5ccco5)cc34)cc2Cl)c1 | 4.3 | -0.82 | 1.38 | 7.31 | 6.29 | 4.57 | 6.75 | 4.02 | 3.46 | 3.22 | 4.18 | -1.79 | -2.01 | 6.18 | 17.2 | 2.28 | 12.4 | -1.28 | 0.68 | 0
CNC(=O)c1cncc(/C=C/c2ccccc2Cl)c1 | 2.18 | -0.92 | 2.45 | -6.55 | -0.16 | 2.14 | 2.01 | 1.17 | -0.14 | -1.75 | -0.18 | 0.65 | 3.33 | 1.22 | 1.59 | 0.5 | 0.38 | 3.54 | 1.28 | 0.48
CC(C)COC(=O)c1ccc2c(c1)/C(=C/Nc1ccc(S(N)(=O)=O)cc1)C(=O)N2 | 13.5 | -1.27 | -1.97 | -0.94 | -2.21 | -0.49 | 7.86 | -1 | 1.38 | 0.22 | -0.52 | -0.82 | -1.99 | 3.8 | -1.43 | 0.18 | 2.64 | 4.22 | -2.78 | 2.57
Nc1ncc(-c2cccc(S(N)(=O)=O)c2)c2scc(-c3ccc(F)c(Cl)c3)c12 | 5.48 | -1.03 | 0.1 | 13.9 | 55.9 | 21.8 | 62.3 | 3.01 | 1.94 | 2.88 | 3.12 | -2.06 | -3.1 | 4.44 | 8.82 | 1.02 | 3.18 | 7.12 | 1.6 | -0.6
CC(C)(CO)CNC(=O)c1ccc2c(c1)/C(=N/Nc1ccc(S(N)(=O)=O)cc1)C(=O)N2 | 16.6 | -0.87 | -1.79 | 2.1 | 1.84 | 2.96 | 9.13 | -0.56 | 0.83 | -0.2 | 0.79 | -1.95 | -1.91 | -2.03 | -1.12 | -0.73 | 2.18 | -1.03 | -0.32 | 0.09
